Compound activity as filed in PubChem.
Pf growth 48h: P. falciparum growth inhibition at 48 hours (one generation); P. falciparum luciferase growth in erythrocytes, 48 h; 5.9% of 310,000 active; AID 504832; Potency, µM (highest dose often 28.7 µM), inactives show top-dose activity change, negative = inhibition, most hits filed as inhibitors; active = well fitted inhibition curve with a large enough effect; inconclusive = small, poorly fitted or top-dose-only effect, or another doubt; inactive = no such curve, though single readings can be large or run the other way; note: potency is the fitted concentration of half-maximal effect; % is set by controls: 0 for no effect and ±100 for the full control effect
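Growth was read as firefly luciferase luminescence after a 48 h, 37 C, 5% CO2 exposure of compounds to reporter-bearing P. falciparum cultures (0.1% parasitemia, 2% hematocrit final) in Albumax-supplemented RPMI 1640.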
Shiga toxin inh: Shiga toxin inhibition; Vero cells, Shiga toxin protein synthesis inhibition reporter; inhibition, % at 38.7 µM; 9.2% of 290,000 active; AID 2315; in the data active = inhibition mostly above about 28%, no sharp cut-off; inactive = mostly below about 43%; note: 0% is about no effect
CHX counter: counter-screen hit for Shiga toxin inhibitors, cycloheximide. cell reporter, cycloheximide protein synthesis inhibition counterscreen. max response, %. 12% of 300,000 active; in the data active = max response mostly above about 13%, no sharp cut-off; inactive = mostly below about 14%; note: read at 38.3 µM for the half of the compounds with a filed dose; 0% is about no effect
NS1 inh: inhibitors of influenza NS1 protein function. Potency, µM (highest dose often 46.1 µM), inactives show at the highest dose activity, positive = more growth. 0.4% of 270,000 active; note: potency is the fitted concentration of half-maximal effect; actives are rising curves; nearly all actives have a fitted effect of over 50% in size
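S. cerevisiae expressing influenza A NS1, grown in glucose, washed, then diluted 1:100 into pH 6.0 -URA galactose medium with 23 nl compound. Growth recovery read as OD600; NS1-free strain serves as control.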
SARS PLpro yeast: SARS-CoV PLP inhibition in yeast. AID 485353. Potency, µM (doses to about 32.9 µM), for the others: top-dose activity, positive = growth rescue, hits mostly activators. S. cerevisiae expressing SARS-CoV PLpro, growth rescue. 0.19% of 330,000 active; note: potency is the fitted concentration of half-maximal effect; 0% is about no effect; nearly all actives have a fitted effect of over 55% in size
Pf growth 96h: inhibits malaria parasite growth, 96 h; P. falciparum luciferase reporter growth, 96 h; Potency, µM (top dose mostly 28.7 µM), inactives show top-dose activity change, negative = inhibition, hits mostly inhibitors; 6.9% of 320,000 active; AID 504834; active = well fitted inhibition curve with a large enough effect; inconclusive = small, poorly fitted or top-dose-only effect, or another doubt; inactive = no such curve, though single readings can be large or run the other way; note: potency is the fitted concentration of half-maximal effect; % is set by controls: 0 for no effect and ±100 for the full control effect
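Cell-based qHTS: luciferase-tagged P. falciparum in erythrocytes (2% hematocrit, 0.05% parasitemia final) incubated with compounds for 96 hours, 37 C, 5% CO2; luciferase detection reagent then added and luminescence measured.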
NS1 inh valid: influenza NS1 function inhibition validation; shares compounds with NS1 inh; influenza NS1 function cell assay, 15-point titration; activity change, negative = inhibition, % at 32.9 µM; 1,400 tested, under 10 active; AID 492980; note: 0% is about no effect
Active calls of the source: *; [ ] = another dose, or the depositor's remark. The list is not random: actives were taken first. Their share in the collection is about 21%. Unless noted, calls come from the whole dose curve.

What do the screens show for `Cc1cc(C)cc(NS(=O)(=O)c2ccc(NC(=S)NC(=O)c3cccs3)cc2)c1`?
Pf growth 48h: inconclusive; Shiga toxin inh: 18; CHX counter: 8; NS1 inh: 13µM*; SARS PLpro yeast: 3%; Pf growth 96h: 30%; NS1 inh valid: -33

What do the screens show for `CN(Cc1ccon1)Cc1cn(C)nc1-c1ccc(Oc2ccccc2)cc1`?
Pf growth 48h: -17%; Shiga toxin inh: -2; CHX counter: -2; NS1 inh: -5%; SARS PLpro yeast: -2%; Pf growth 96h: -1%

Results for O=C(O)c1cc(S(=O)(=O)N2CCCCC2)ccc1Cl ?
Pf growth 48h: 43%; Shiga toxin inh: -13; CHX counter: 1; NS1 inh: 13%; SARS PLpro yeast: 1%; Pf growth 96h: inconclusive

Results for CNc1c(NS(=O)(=O)c2cc(Cl)ccc2OC)c(=O)oc2ccccc12 ?
Pf growth 48h: -2%; Shiga toxin inh: 3; CHX counter: 4; NS1 inh: 1%; SARS PLpro yeast: 9%; Pf growth 96h: -19%

Results for CCOc1ccc(NC(=S)N(CCc2c(C)[nH]c3ccc(C)cc23)Cc2ccco2)cc1 ?
Pf growth 48h: inconclusive; Shiga toxin inh: 19; CHX counter: 10; NS1 inh: 11µM*; SARS PLpro yeast: -5%; Pf growth 96h: inconclusive; NS1 inh valid: -33

What do the screens show for `CN(C)S(=O)(=O)c1cccc(C(=O)OCC(=O)c2ccc3c(c2)NC(=O)CO3)c1`?
Pf growth 48h: 23%; Shiga toxin inh: -10; CHX counter: 1; NS1 inh: inconclusive; SARS PLpro yeast: 2%; Pf growth 96h: 7%; NS1 inh valid: -10

What do the screens show for `Cc1sc2ncnc(SCC(=O)c3ccc(Cl)s3)c2c1C`?
Pf growth 48h: 46%; Shiga toxin inh: 2; CHX counter: 1; NS1 inh: 7.1µM*; SARS PLpro yeast: 6%; Pf growth 96h: 64%; NS1 inh valid: 4

Results for COc1ccccc1NC(=O)CSc1nc(O)cc(=O)n1-c1ccccc1OC ?
Pf growth 48h: 3.3µM*; Shiga toxin inh: -15; CHX counter: 0; NS1 inh: 10µM*; SARS PLpro yeast: 2%; NS1 inh valid: 39

What do the screens show for `COc1cc(C(C(=O)NC2CCCCC2)N(C(=O)Cc2c[nH]c3ccccc23)c2ccc(C)cc2)cc(OC)c1OC` (stereo not drawn)?
Pf growth 48h: 0%; Shiga toxin inh: -16; CHX counter: -1; NS1 inh: 11µM*; SARS PLpro yeast: -6%; Pf growth 96h: -16%; NS1 inh valid: 14

What do the screens show for `CCc1ccc(C(=O)N2CCN(c3ccc(NC(=O)c4ccco4)cc3)CC2)cc1`?
Pf growth 48h: 32%; Shiga toxin inh: -3; CHX counter: -1; NS1 inh: 5%; SARS PLpro yeast: -7%; Pf growth 96h: 25%

What do the screens show for `O=C(CSc1nnc(CNC(=O)c2cccs2)o1)Nc1ccc2c(c1)OCO2`?
Pf growth 48h: 0%; Shiga toxin inh: -17; CHX counter: -2; NS1 inh: 4%; SARS PLpro yeast: 2%; Pf growth 96h: inconclusive

Results for CCOc1ccccc1CNS(=O)(=O)c1cnc[nH]1 ?
Pf growth 48h: 19%; Shiga toxin inh: 12; CHX counter: -2; NS1 inh: 2%; SARS PLpro yeast: -8%; Pf growth 96h: inconclusive

Results for Cn1c(CCN2CCCCC2)nc2cc(NS(=O)(=O)c3ccc(Cl)cc3)ccc21 ?
Pf growth 48h: 2.1µM*; Shiga toxin inh: -4; CHX counter: 7; NS1 inh: 0.89µM*; SARS PLpro yeast: 7%; Pf growth 96h: 3%[5.75 µM]; NS1 inh valid: -23

How did O=C(CS(=O)(=O)c1ccccc1)Nc1nc(-c2ccccc2)cs1 do in these assays?
Pf growth 48h: 3%; Shiga toxin inh: 16; CHX counter: 12; NS1 inh: -68%; SARS PLpro yeast: -12%; Pf growth 96h: 2%

Results for Cc1[nH]c2ccccc2c1C(=O)C(C)OC(=O)c1ccc(Cl)nc1 (stereo not drawn) ?
Pf growth 48h: inconclusive; SARS PLpro yeast: 1%; Pf growth 96h: -34%

Results for O=C(Nc1ccccc1Cl)Oc1ccc2ccccc2c1 ?
Pf growth 48h: 35%; Shiga toxin inh: 17; CHX counter: -1; NS1 inh: inconclusive; SARS PLpro yeast: 1%; Pf growth 96h: 31%; NS1 inh valid: 1

Results for Clc1ccccc1/C=C/C=N/Nc1nc(N2CCOCC2)nc(N2CCOCC2)n1 ?
Pf growth 48h: inconclusive; Shiga toxin inh: -1; CHX counter: -6; SARS PLpro yeast: -8%; Pf growth 96h: inconclusive

Results for COc1ccc(OCC(=O)Nc2ccc(N3CCN(C(=O)c4ccco4)CC3)cc2)cc1 ?
Pf growth 48h: 0%; Shiga toxin inh: -7; CHX counter: 9; NS1 inh: 1%; SARS PLpro yeast: -2%; Pf growth 96h: 20%

How did Cc1ccc(OCC(=O)NCCCNC(=O)c2ccco2)cc1 do in these assays?
Pf growth 48h: -8%; Shiga toxin inh: -10; CHX counter: -3; NS1 inh: 26%; SARS PLpro yeast: 1%; Pf growth 96h: -1%

How did O=c1cc(-c2ccc(O)c(-c3c(O)cc(O)c4c(=O)cc(-c5ccc(O)cc5)oc34)c2)oc2cc(O)cc(O)c12 do in these assays?
Pf growth 48h: inconclusive; Shiga toxin inh: -13; CHX counter: -5; NS1 inh: 10µM*; SARS PLpro yeast: 4%; Pf growth 96h: inconclusive; NS1 inh valid: 26

What do the screens show for `Cc1ccc(-c2noc(C3CCCN(C(=O)c4ccccc4Br)C3)n2)o1` (stereo not drawn)?
Pf growth 48h: inconclusive; Shiga toxin inh: 71*; CHX counter: 28*; NS1 inh: inconclusive; SARS PLpro yeast: -2%; Pf growth 96h: 1%; NS1 inh valid: -10

What do the screens show for `O=C(NC1CCS(=O)(=O)C1)c1cccs1` (stereo not drawn)?
Pf growth 48h: 16%; Shiga toxin inh: 20; CHX counter: -3; NS1 inh: 8%; SARS PLpro yeast: 3%; Pf growth 96h: 238%

Results for COc1ccc(NC(=O)CSc2nc3sc(C)cc3c(=O)n2C)c(OC)c1 ?
Pf growth 48h: inconclusive; Shiga toxin inh: -9; CHX counter: -5; NS1 inh: -45%; SARS PLpro yeast: 0%; Pf growth 96h: 11%

Results for c1ccc(-c2nnc(CN3CCCc4ccccc43)o2)cc1 ?
Pf growth 48h: inconclusive; Shiga toxin inh: 19; CHX counter: 16*; NS1 inh: inconclusive; SARS PLpro yeast: -4%; NS1 inh valid: inconclusive

Results for O=C(/C(=N/N=C/c1ccc(O)c(O)c1O)c1ccccc1)c1ccccc1 ?
Pf growth 48h: 10µM*; Shiga toxin inh: 12; CHX counter: 6; NS1 inh: 3.2µM*; SARS PLpro yeast: -100%; Pf growth 96h: inconclusive; NS1 inh valid: inconclusive
